Test results from PubChem BioAssay (Tox21).
Records with an inconclusive call do not appear. The source made the active and inactive calls. Unless noted, the call rests on the fitted dose curve.

Experiments:
[1] = Nuclear factor erythroid 2-related factor 2/antioxidant responsive element (Nrf2/ARE) small molecule agonists: qHTS cell viability counter screen in human keratinocytes (AID 1919968; active means well fitted curve in the direction sought with a large enough effect in the repeat runs; an effect the other way counts as inactive or inconclusive; further: nearly all actives have a fitted effect of over 55% in size)
Method in brief: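 KeratinoSens cells (HaCaT keratinocytes stably carrying an ARE-luciferase reporter) were seeded at 1,500 cells/well and rested 5 h at 37 C/5% CO2. They were then exposed to compounds in DMSO for 23 h. Viability was read by CellTiter-Fluor fluorescence after 1 h.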

[2] = Nuclear factor erythroid 2-related factor 2/antioxidant responsive element (Nrf2/ARE) small molecule agonists: luciferase reporter gene qHTS assay in human keratinocytes (AID 1919969); further: nearly all actives have a fitted effect of over 35% in size
[3] = molecular target: Gonadotropin-releasing hormone receptor (Homo sapiens) (UniProt P30968); test: Human gonadotropin-releasing hormone receptor (GnRHR) small molecule agonists, calcium flux assay in GnRHR-HEK293 cells (AID 1920063); further: nearly all actives have a fitted effect of over 35% in size
Method in brief: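 HEK293 cells stably expressing human GnRHR were plated 18 h at 37 °C, loaded with calcium dye 1 h at 37 °C, then given compound in agonist mode; fluorescence (Ex/Em 480/540) read kinetically for 3 min at 1 s intervals.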

[4] = molecular target: KiSS-1 receptor (Homo sapiens) (UniProt Q969F8); test: Human kisspeptin (KISS1R) small molecule agonists, calcium flux assay in KISS1R-HEK293 cells (AID 1920064; active means well fitted curve in the direction sought with a large enough effect in the repeat runs; an effect the other way counts as inactive or inconclusive)
Method in brief: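 HEK293 cells stably expressing human KISS1R were plated 18 h at 37 °C, loaded with calcium dye for 1 h at 37 °C, then given compound by pin tool. Fluorescence (Ex/Em 480/540) was read kinetically for 3 min.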

[5] = G protein-coupled receptor (GPCR) small molecule agonists, calcium flux assay: HEK293 wild type cell line counter screen (AID 1920065)
Method in brief: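 Cells were plated and cultured 18 h at 37 C/5% CO2, then loaded with calcium dye for 1 h at 37 C. Compounds in DMSO were pin-transferred in agonist mode, and fluorescence (Ex/Em 480/540) was read kinetically for 3 min at 1 s intervals.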

[6] = p53 small molecule agonists, cell-based qHTS assay with human liver microsomes (AID 1963577)
Method in brief: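 Fluorescence of the beta-lactamase reporter in p53RE-bla cells, detected with LiveBLAzer substrate (2 h, room temperature, dark), served as the read-out after 16 h compound exposure at 37 C with human liver microsomes and NADPH, each 0.5 mg/mL final.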

[7] = p53 small molecule agonists, cell-based qHTS assay with rat liver microsomes (AID 1963578)
Method in brief: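 Cells carrying a p53 response element–beta-lactamase reporter were plated and rested 5 h, then dosed with compound in DMSO plus rat liver microsomes and NADPH, each at 0.5 mg/mL final. After 16 h at 37 C, LiveBLAzer substrate was added for 2 h.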

[8] = p53 small molecule agonists, cell-based qHTS assay with human liver microsomes: qHTS cell viability counter screen (AID 1963579); further: nearly all actives have a fitted effect of over 45% in size
Method in brief: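 Cytotoxicity counter screen: p53RE-bla, 4,000 cells/well; 5 h settle, 37 C/5% CO2; cpd + HLM 0.5 mg/mL + NADPH 0.5 mg/mL (final); 16 h, 37 C; CellTiter-Glo, 30 min RT, luminescence.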

[9] = p53 small molecule agonists, cell-based qHTS assay with rat liver microsomes: qHTS cell viability counter screen (AID 1963580); further: nearly all actives have a fitted effect of over 45% in size
Method in brief: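 Viability is assessed in parallel with the p53 reporter read: HCT-116 p53RE-bla cells receive compounds plus rat microsomes and NADPH (0.5 mg/mL final apiece), incubate 16 h at 37 C, and then CellTiter-Glo luminescence is recorded.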

[10] = p53 small molecule agonists, cell-based qHTS assay: qHTS cell viability counter screen (AID 1963581); further: nearly all actives have a fitted effect of over 45% in size
Method in brief: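 p53RE-bla HCT-116 cells were exposed to compounds for 16 h at 37 C; after the beta-lactamase FRET read in the same wells, CellTiter-Glo was added and luminescence (intracellular ATP) read after 30 min at room temperature.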

[11] = p53 small molecule agonists, cell-based qHTS assay (AID 1963582; active means well fitted activation curve with a large enough effect in the signal ratio in the repeat runs, not every such curve was filed as active; the % refers to the signal ratio)
Method in brief: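 p53RE-bla beta-lactamase reporter cells rested 5 h at 37 C/5% CO2, then received compounds in DMSO by pin transfer and were incubated 16 h at 37 C. LiveBLAzer B/G FRET substrate was loaded for 2 h at room temperature before fluorescence reading.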

[12] = molecular target: 5-hydroxytryptamine receptor 2A (Homo sapiens) (UniProt P28223); test: 5-hydroxytryptamine receptor 2A (HTR2A) small molecule antagonists, cell-based qHTS assay (AID 1963586); further: nearly all actives have a fitted effect of over 45% in size
Method in brief: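 Antagonist-mode intracellular calcium assay: DOI (4 nM) added after 5 min compound pre-incubation at room temperature to dye-loaded HTR2A-CHO cells. Fluorescence followed for 3 min, sampled every second.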

[13] = molecular target: 5-hydroxytryptamine receptor 2A (Homo sapiens) (UniProt P28223); test: 5-hydroxytryptamine receptor 2A (HTR2A) small molecule agonists, cell-based qHTS assay (AID 1963587); further: nearly all actives have a fitted effect of over 30% in size
Method in brief: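 CHO cells stably expressing human HTR2A, plated 18 h, loaded with calcium dye 1 h at 37 C. Agonist mode: compounds added and intracellular calcium fluorescence recorded kinetically for 2 min at 1 sec intervals.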

[14] = molecular target: Muscarinic acetylcholine receptor M1 (Homo sapiens) (UniProt P11229); test: Cholinergic receptor muscarinic 1 (CHRM1) small molecule antagonists, cell-based qHTS assay (AID 1963588); further: nearly all actives have a fitted effect of over 40% in size
Method in brief: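 CHRM1-CHO calcium-flux assay, antagonist mode. Cells were seeded 18 h, dye-loaded 1 h at 37 C and given compound for 5 min at RT, then acetylcholine was added at 50nM. FDSS fluorescence was read 3 min; 15 concentrations, three runs.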

[15] = molecular target: Muscarinic acetylcholine receptor M1 (Homo sapiens) (UniProt P11229); test: Cholinergic receptor muscarinic 1 (CHRM1) small molecule agonists, cell-based qHTS assay (AID 1963589); further: nearly all actives have a fitted effect of over 35% in size
Method in brief: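 CHO cells stably expressing human CHRM1, seeded 18 h at 37 C/5% CO2, dye-loaded 1 h at 37 C, then given compound in agonist mode; intracellular calcium fluorescence read kinetically at 1 s intervals. Fifteen concentrations, three independent runs.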

[16] = cAMP Responsive Elements (CRE) small molecule agonists, cell-based qHTS assay (AID 1963590)
Method in brief: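 CRE-bla HEK 293T cells in DMEM with 10% dialyzed FBS, NEAA, pyruvate and 25 mM HEPES were plated 18 h at 37 C/5% CO2, then exposed to compounds in DMSO for 3 h before LiveBLAzer B/G FRET substrate addition.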

[17] = cAMP Responsive Elements (CRE) small molecule antagonists, cell-based qHTS assay (AID 1963591; active means well fitted inhibition curve with a large enough effect in the signal ratio in the repeat runs, not every such curve was filed as active; the % refers to the signal ratio)
Method in brief: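 CRE-bla HEK293T cells were plated 18 h at 37 °C/5% CO2, pinned with compound in DMSO, then stimulated with NKH477 at 0.25 uM final for 3 h. LiveBLAzer B/G FRET substrate was added and plates incubated 2 h at room temperature.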

[18] = molecular target: Beta-2 adrenergic receptor (Homo sapiens) (UniProt P07550); test: Adrenergic beta2 receptor (ADRB2) small molecule antagonists, cell-based qHTS assay (AID 1963592); further: series mostly up to about 92 µM; nearly all actives have a fitted effect of over 50% in size
Method in brief: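 Cells (CHO, stable ADRB2 overexpression) incubated 18-20hr at 37C; compounds added from DMSO; agonist mix (1nM isoproterenol, 100uM IBMX, 25uM Ro-20-1724) added; 0.5hr RT; d2-cAMP and anti-cAMP-cryptate added; 1hr RT; 665/615 nm read.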

[19] = molecular target: D(2) dopamine receptor (Homo sapiens) (UniProt P14416); test: Dopamine D2 receptor (DRD2) small molecule agonists, cell-based qHTS assay (AID 1963594); further: nearly all actives have a fitted effect of over 35% in size
Method in brief: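 HEK293 cells stably expressing human DRD2, pre-treated with PDE inhibitor Ro20-1724 (0.1 mM final) and compound 10 min at room temperature, then stimulated with NKH477 (200nM […]) for 30 min. cAMP read by HTRF (665/620 nm).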

[20] = molecular target: D(2) dopamine receptor (Homo sapiens) (UniProt P14416); test: Dopamine D2 receptor (DRD2) small molecule antagonists, cell-based qHTS assay (AID 1963595; active means well fitted inhibition curve with a large enough effect in the signal ratio in the repeat runs, with a control signal flat; the % refers to the signal ratio)
Method in brief: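 Antagonism was scored as restored cAMP in HEK293-DRD2 cells. These cells were stimulated with 200 nM NKH477 and 12 nM quinpirole for 30 min at room temperature, in the presence of 0.1 mM Ro20-1724.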

Measured: Potency

Sequence of Muscarinic acetylcholine receptor M1 (Homo sapiens) (P11229 whole entry, looked up): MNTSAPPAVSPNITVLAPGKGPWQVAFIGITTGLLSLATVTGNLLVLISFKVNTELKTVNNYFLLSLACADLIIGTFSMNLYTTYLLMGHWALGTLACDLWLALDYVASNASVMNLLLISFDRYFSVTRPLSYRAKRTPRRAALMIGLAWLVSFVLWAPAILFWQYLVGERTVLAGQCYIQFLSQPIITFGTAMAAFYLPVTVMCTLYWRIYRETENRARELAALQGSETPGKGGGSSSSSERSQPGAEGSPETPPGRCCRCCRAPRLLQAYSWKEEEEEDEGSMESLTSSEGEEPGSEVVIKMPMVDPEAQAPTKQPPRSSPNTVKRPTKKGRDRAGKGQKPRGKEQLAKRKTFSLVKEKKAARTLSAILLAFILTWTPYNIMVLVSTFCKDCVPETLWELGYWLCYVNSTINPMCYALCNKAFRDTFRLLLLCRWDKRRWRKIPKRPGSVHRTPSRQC
Sequence of D(2) dopamine receptor (Homo sapiens) (P14416 whole entry, looked up): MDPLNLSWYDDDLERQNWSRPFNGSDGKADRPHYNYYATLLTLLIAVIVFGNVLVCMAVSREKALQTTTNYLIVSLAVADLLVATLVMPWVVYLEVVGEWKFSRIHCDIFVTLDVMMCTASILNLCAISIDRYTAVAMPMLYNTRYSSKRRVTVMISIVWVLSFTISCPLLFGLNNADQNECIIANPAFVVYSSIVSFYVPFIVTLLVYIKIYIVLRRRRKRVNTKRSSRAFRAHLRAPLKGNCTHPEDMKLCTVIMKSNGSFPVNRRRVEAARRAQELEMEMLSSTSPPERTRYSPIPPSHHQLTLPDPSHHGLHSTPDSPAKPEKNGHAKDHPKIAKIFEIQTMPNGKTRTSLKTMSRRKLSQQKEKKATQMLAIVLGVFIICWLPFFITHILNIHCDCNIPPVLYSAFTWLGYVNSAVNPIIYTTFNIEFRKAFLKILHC
Sequence of 5-hydroxytryptamine receptor 2A (Homo sapiens) (P28223 whole entry, looked up): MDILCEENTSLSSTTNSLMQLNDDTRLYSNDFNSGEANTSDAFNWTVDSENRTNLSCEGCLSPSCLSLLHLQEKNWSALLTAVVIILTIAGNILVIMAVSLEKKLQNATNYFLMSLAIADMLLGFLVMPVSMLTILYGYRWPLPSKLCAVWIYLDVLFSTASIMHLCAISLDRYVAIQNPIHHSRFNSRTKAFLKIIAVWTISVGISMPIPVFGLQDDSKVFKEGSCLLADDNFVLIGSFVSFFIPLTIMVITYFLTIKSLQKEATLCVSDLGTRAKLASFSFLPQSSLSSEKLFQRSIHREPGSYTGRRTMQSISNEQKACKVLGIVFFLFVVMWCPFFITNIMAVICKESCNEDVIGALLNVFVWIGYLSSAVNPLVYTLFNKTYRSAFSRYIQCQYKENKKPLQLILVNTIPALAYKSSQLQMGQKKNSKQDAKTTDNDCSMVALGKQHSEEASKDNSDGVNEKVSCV
Sequence of Gonadotropin-releasing hormone receptor (Homo sapiens) (P30968 whole entry, looked up): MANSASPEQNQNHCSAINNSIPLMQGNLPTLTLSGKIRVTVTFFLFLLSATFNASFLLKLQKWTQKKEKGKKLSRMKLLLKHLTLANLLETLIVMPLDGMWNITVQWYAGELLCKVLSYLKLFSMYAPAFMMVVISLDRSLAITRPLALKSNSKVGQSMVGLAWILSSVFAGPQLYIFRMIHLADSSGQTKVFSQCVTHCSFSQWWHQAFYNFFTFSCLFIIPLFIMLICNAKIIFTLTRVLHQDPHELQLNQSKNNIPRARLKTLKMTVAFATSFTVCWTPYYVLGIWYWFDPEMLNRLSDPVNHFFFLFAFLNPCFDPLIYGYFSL
Sequence of Beta-2 adrenergic receptor (Homo sapiens) (P07550 whole entry, looked up): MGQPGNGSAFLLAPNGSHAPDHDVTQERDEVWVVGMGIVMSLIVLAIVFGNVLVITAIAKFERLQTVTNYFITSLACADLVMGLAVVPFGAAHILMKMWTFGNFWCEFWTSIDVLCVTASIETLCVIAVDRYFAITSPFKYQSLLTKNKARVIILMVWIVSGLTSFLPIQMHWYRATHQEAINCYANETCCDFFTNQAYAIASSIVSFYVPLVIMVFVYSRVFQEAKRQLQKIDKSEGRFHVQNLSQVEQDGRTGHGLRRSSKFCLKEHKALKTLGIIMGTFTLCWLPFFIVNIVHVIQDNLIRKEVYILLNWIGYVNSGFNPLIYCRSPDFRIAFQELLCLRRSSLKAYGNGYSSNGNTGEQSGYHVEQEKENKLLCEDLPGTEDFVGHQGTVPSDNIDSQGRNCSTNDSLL
Sequence of KiSS-1 receptor (Homo sapiens) (Q969F8 whole entry, looked up): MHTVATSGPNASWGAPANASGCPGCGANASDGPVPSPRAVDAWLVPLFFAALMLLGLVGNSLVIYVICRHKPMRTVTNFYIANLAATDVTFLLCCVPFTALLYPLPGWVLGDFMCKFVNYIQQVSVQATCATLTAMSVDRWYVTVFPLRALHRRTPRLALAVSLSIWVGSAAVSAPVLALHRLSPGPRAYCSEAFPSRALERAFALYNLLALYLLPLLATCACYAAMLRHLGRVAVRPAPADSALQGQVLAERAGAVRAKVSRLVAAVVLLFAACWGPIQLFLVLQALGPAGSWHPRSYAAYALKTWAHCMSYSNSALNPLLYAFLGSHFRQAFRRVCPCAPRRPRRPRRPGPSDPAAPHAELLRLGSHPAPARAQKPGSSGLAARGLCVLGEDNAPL

CC(C)(C)N(CCO)CCO
inactive: all assays above

CCC1(C)NC(=O)NC1=O (centres undefined)
inactive: all assays above

C1OCOCO1
inactive: all assays above

CC(=O)C1C(=O)C=C(C)OC1=O (centres undefined)
inactive: all assays above

C=CCOc1c(Br)cc(C(C)(C)c2cc(Br)c(OCC=C)c(Br)c2)cc1Br
not listed: [19]
inactive: all other assays above

COC(C)OC
inactive: all assays above

Nc1ccc(F)c([N+](=O)[O-])c1
inactive: all assays above
